Reference: PubChem BioAssay AID1159580 (chemical genetic matrix, 2015)
In all, about 5,500 compounds went through this assay and about 2,000 (36%) were called active. Inconclusive results (about 18%) are left out. Cut-off read from the data, not from the text of the source: active = normalized growth mostly below about 0.91 (no sharp cut-off); inconclusive = no clear call, values can overlap the other calls; inactive = mostly above about 0.92. This is one part of the list.

Test: chemical genetic growth profiling, strain panel (AID 1159580);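 note: tested at 20 µM; growth read once vehicle control cultures reached saturation at 30 °C; 1 = growth at the plate median or of vehicle wells; lower values mean less growth of the strain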
Conditions: S. cerevisiae deletion strains, growth OD

Measured: normalized growth

COc1ccc(-c2cc(=O)c3ccccc3o2)cc1OC
inactive: locus YAL013W, strain DEP1, hits give low values 1.01 | locus YAL021C, strain ccr4, hits give low values 0.942 | locus YBR021W, strain FUR4, hits give low values 0.896 | locus YBR171W, strain sec66, hits give low values 0.917 | locus YBR229C, strain ROT2, hits give low values 1.04 | locus YCL029C, strain bik1, hits give low values 0.974 | locus YCR088W, strain abp1, hits give low values 0.929 | locus YDL005C, strain med2, hits give low values 0.919 | locus YDL040C, strain nat1, hits give low values 0.939 | locus YDL074C, strain BRE1, hits give low values 0.981 | locus YDL101C, strain DUN1, hits give low values 1.02 | locus YDL185W, strain tfp1, hits give low values 1.03 | locus YDL192W, strain arf1, hits give low values 0.989 | locus YDR001C, strain nth1, hits give low values 0.93 | locus YDR101C, strain arx1, hits give low values 0.95 | locus YDR150W, strain NUM1, hits give low values 1.05 | locus YDR159W, strain sac3, hits give low values 0.904 | locus YDR162C, strain NBP2, hits give low values 1.01 | locus YDR195W, strain ref2 1.13 | locus YDR297W, strain sur2, hits give low values 0.927 | locus YDR318W, strain mcm21, hits give low values 0.999 | locus YDR334W, strain swr1, hits give low values 0.922 | locus YDR335W, strain msn5, hits give low values 0.925 | locus YDR388W, hits give low values 1.01 | locus YDR502C, strain sam2, hits give low values 0.925 | locus YEL061C, strain CIN8, hits give low values 1.03 | locus YER015W, strain faa2, hits give low values 0.932 | locus YER016W, strain bim1, hits give low values 0.933 | locus YER110C, hits give low values 1.04 | locus YER111C, strain swi4, hits give low values 0.913 | locus YER155C, strain BEM2, hits give low values 1.07 | locus YER167W, strain BCK2, hits give low values 1.05 | locus YGL086W, strain mad1, hits give low values 0.982 | locus YGL248W, strain PDE1, hits give low values 0.97 | locus YGR135W, strain pre9, hits give low values 0.955 | locus YGR252W, strain gcn5, hits give low values 0.819 | locus YHR027C, strain rpn1, hits give low values 0.93 | locus YHR030C, strain SLT2, hits give low values 1.06 | locus YHR079C, strain IRE1 (second series), hits give low values 1.03 | locus YHR094C, strain hxt1, hits give low values 1.03 | locus YHR129C, strain ARP1, hits give low values 1.03 | locus YHR200W, strain rpn10, hits give low values 1.03 | locus YIL066C, strain RNR3, hits give low values 1.01 | locus YIL073C, strain SPO22, hits give low values 0.925 | locus YIL125W, strain kgd1, hits give low values 0.976 | locus YIR030C, strain dcg1, hits give low values 1.02 | locus YJL092W, strain hpr5, hits give low values 0.923 | locus YJL095W, strain BCK1, hits give low values 0.973 | locus YJL115W, strain asf1, hits give low values 0.928 | locus YJL129C, strain trk1, hits give low values 0.901 | locus YJL134W, strain LCB3, hits give low values 1.05 | locus YJL154C, strain vps35, hits give low values 0.938 | locus YJL168C, strain set2, hits give low values 1.03 | locus YJL187C, strain SWE1 (second series), hits give low values 0.982 | locus YJR043C, strain POL32, hits give low values 0.979 | locus YJR075W, strain HOC1, hits give low values 1.03 | locus YKL068W, hits give low values 1.03 | locus YKL085W, strain MDH1 (second series), hits give low values 1.03 | locus YKL085W, strain MDH1, hits give low values 1.03 | locus YKL190W, strain CNB1, hits give low values 1.03 | locus YKR001C, strain vps1, hits give low values 0.96 | locus YKR026C, strain gcn3, hits give low values 0.93 | locus YKR091W, strain srl3, hits give low values 0.935 | locus YLL041C, strain sdh2, hits give low values 0.941 | locus YLR027C, strain aat2, hits give low values 0.926 | locus YLR039C, strain RIC1, hits give low values 0.963 | locus YLR058C, strain SHM2, hits give low values 1.01 | locus YLR102C, strain apc9, hits give low values 1.03 | locus YLR262C, strain YPT6, hits give low values 0.875 | locus YLR268W, strain sec22, hits give low values 0.936 | locus YLR330W, strain CHS5, hits give low values 1.04 | locus YLR342W, strain FKS1 (second series), hits give low values 0.873 | locus YLR357W, strain rsc2, hits give low values 0.948 | locus YLR371W, strain rom2, hits give low values 1.04 | locus YLR384C, strain iki3, hits give low values 0.935 | locus YLR418C, strain cdc73, hits give low values 0.918 | locus YML016C, strain PPZ1, hits give low values 1.05 | locus YML032C, strain rad52, hits give low values 0.96 | locus YML124C, strain tub3, hits give low values 1.04 | locus YMR078C, strain ctf18, hits give low values 1.02 | locus YMR129W, hits give low values 0.945 | locus YMR223W, strain ubp8, hits give low values 0.99 | locus YMR231W, strain pep5, hits give low values 0.946 | locus YMR307W, strain GAS1, hits give low values 0.955 | locus YNL067W, strain RPL9B, hits give low values 0.969 | locus YNL209W, strain ssb2, hits give low values 0.936 | locus YNL233W, strain BNI4, hits give low values 1.02 | locus YNL250W, strain rad50, hits give low values 0.993 | locus YNL271C, strain bni1, hits give low values 0.995 | locus YNL298W, strain CLA4, hits give low values 0.934 | locus YNL307C, strain MCK1, hits give low values 1.02 | locus YNL322C, strain KRE1 (second series), hits give low values 0.953 | locus YNR052C, strain pop2, hits give low values 0.918 | locus YOL006C, strain TOP1, hits give low values 0.93 | locus YOL012C, strain htz1 1.9 | locus YOL147C, strain pex11, hits give low values 1.03 | locus YOR061W, strain CKA2, hits give low values 1.02 | locus YOR069W, strain VPS5, hits give low values 1.02 | locus YOR080W, strain dia2, hits give low values 0.928 | locus YOR136W, strain idh2, hits give low values 1.02 | locus YOR144C, strain elg1, hits give low values 0.994 | locus YOR265W, strain rbl2, hits give low values 0.935 | locus YOR316C, strain cot1, hits give low values 1.03 | locus YPR119W, strain clb2, hits give low values 1.04 | locus YPR141C, strain kar3, hits give low values 1.04 | locus YPR163C, strain tif3, hits give low values 0.993 | locus YPR167C, strain met16, hits give low values 1.02 | strain wtn01, hits give low values 0.93
active: locus YAL026C, strain drs2, hits give low values 0.838 | locus YAL030W, strain snc1, hits give low values 0.91 | locus YBL061C, strain skt5, hits give low values 0.898 | locus YBR009C, strain hhf1, hits give low values 0.772 | locus YBR023C, strain chs3, hits give low values 0.842 | locus YBR231C, strain swc5, hits give low values 0.83 | locus YBR279W, strain paf1, hits give low values 0.9 | locus YCL011C, strain gbp2, hits give low values 0.824 | locus YCL016C, strain dcc1, hits give low values 0.871 | locus YCL061C, strain MRC1, hits give low values 0.904 | locus YCL069W, strain vba3, hits give low values 0.921 | locus YDL035C, strain GPR1, hits give low values 0.824 | locus YDR069C, strain doa4, hits give low values 0.897 | locus YDR137W, strain rgp1, hits give low values 0.681 | locus YDR392W, strain spt3, hits give low values 0.41 | locus YEL003W, strain gim4, hits give low values 0.9 | locus YEL037C, strain rad23, hits give low values 0.872 | locus YEL061C, strain CIN8 (second series), hits give low values 0.913 | locus YER155C, strain BEM2 (second series), hits give low values 0.381 | locus YFR010W, strain ubp6, hits give low values 0.889 | locus YGL078C, strain dbp3, hits give low values 0.869 | locus YGL167C, strain pmr1, hits give low values 0.878 | locus YGL173C, strain kem1, hits give low values 0.897 | locus YGL227W, strain vid30, hits give low values 0.912 | locus YGL240W, strain doc1, hits give low values 0.772 | locus YGL253W, strain hxk2, hits give low values 0.718 | locus YHR013C, strain ard1, hits give low values 0.789 | locus YHR142W, strain chs7, hits give low values 0.683 | locus YJL095W, strain BCK1 (second series), hits give low values 0.823 | locus YJL164C, strain tpk1, hits give low values 0.855 | locus YJL166W, strain qcr8, hits give low values 0.824 | locus YJL187C, strain SWE1, hits give low values 0.913 | locus YKL009W, strain mrt4, hits give low values 0.801 | locus YKL160W, strain elf1, hits give low values 0.862 | locus YLL001W, strain dnm1, hits give low values 0.874 | locus YLL026W, hits give low values 0.899 | locus YLR221C, strain rsa3, hits give low values 0.872 | locus YLR258W, strain gsy2, hits give low values 0.859 | locus YLR262C, strain YPT6 (second series), hits give low values 0.728 | locus YLR320W, strain mms22, hits give low values 0.597 | locus YLR342W, strain FKS1, hits give low values 0.904 | locus YLR370C, strain arc18, hits give low values 0.894 | locus YML120C, strain ndi1, hits give low values 0.837 | locus YMR058W, strain fet3, hits give low values 0.852 | locus YMR125W, strain sto1, hits give low values 0.795 | locus YMR205C, strain PFK2, hits give low values 0.768 | locus YNL071W, strain lat1, hits give low values 0.665 | locus YNL248C, strain rpa49, hits give low values 0.884 | locus YNR049C, strain mso1, hits give low values 0.916 | locus YOR001W, strain rrp6, hits give low values 0.864 | locus YOR070C, strain gyp1, hits give low values 0.901 | locus YOR083W, strain WHI5, hits give low values 0.862 | locus YOR106W, strain vam3, hits give low values 0.806 | locus YOR184W, strain ser1, hits give low values 0.802 | locus YOR270C, strain vph1, hits give low values 0.539 | locus YOR290C, strain snf2, hits give low values 0.734 | locus YPL051W, strain arl3, hits give low values 0.854 | locus YPL078C, strain atp4, hits give low values 0.825 | locus YPL106C, strain sse1, hits give low values 0.788 | locus YPL240C, strain hsp82, hits give low values 0.923
